Our source for the Potency and outcome values is PubChem BioAssay (Tox21).

The target in assay [1] is Aryl hydrocarbon receptor (Homo sapiens) (UniProt P35869). Description: qHTS assay to identify small molecule that activate the aryl hydrocarbon receptor (AhR) signaling pathway (AID 743085). Also: nearly all actives have a fitted effect of over 15% in size. Also: potency is read from the fitted curve at half-maximal effect.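 As to activation: HG2L7.5c1 human HepG2 liver cells with stably integrated DRE-driven firefly reporter; series mostly up to about 70 µM.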 The essentials: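 Stably transfected human liver carcinoma cells (HG2L7.5c1; 20 DRE-firefly luciferase) were incubated 5 h, dosed, and kept 24 h at 37C. Agonism was scored from increased luciferase luminescence.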
A general note: In qHTS, concentration-response curves come from the screen itself.

Assay [2] in a line: qHTS assay to identify small molecule that activate the aryl hydrocarbon receptor (AhR) signaling pathway - cell viability counter screen (AID 743086).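 Also: HepG2 liver cells carrying the AhR DRE luciferase reporter; series mostly up to about 70 µM; nearly all actives have a fitted effect of over 45% in size.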 The essentials: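 HepG2-AhR-luc (HG2L7.5c1) cells, 4000/well, treated 24 h at 37 C with compound; viability measured as CellTiter-Fluor fluorescence after 30 min in the same wells as the luciferase read.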
Assay [3] deals with Peroxisome proliferator-activated receptor gamma (Homo sapiens) (UniProt P37231). In words: qHTS assay to identify small molecule agonists of the peroxisome proliferator-activated receptor gamma (PPARg) signaling pathway (AID 743094; active = well fitted activation curve with a large enough effect in the signal ratio in the repeat runs, not every such curve was filed as active; the % refers to the signal ratio). The essentials: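 Cells from the PPARg UAS-bla HEK293H line are plated and incubated 5 h at 37C. Compounds in DMSO are pinned in and left 17 h at 37C. LiveBLAzer B/G substrate is then added for 1 h at room temperature before fluorescence is measured.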

Assay [4] in a line: qHTS assay to identify small molecule antagonists of the peroxisome proliferator-activated receptor gamma (PPARg) signaling pathway - cell viability counter screen (AID 743194). Also: nearly all actives have a fitted effect of over 55% in size. To be noted: Potency: co-treated with 50 nM rosiglitazone. In a few lines:
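Cytotoxicity counter screen in PPARg-bla HEK293H cells, same wells as reporter assay. Compounds plus 50 nM rosiglitazone (final) for 17 h at 37 C, then viability read by CellTiter-Glo luminescence.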

A short description of assay [5]: qHTS assay for small molecule agonists of the antioxidant response element (ARE) signaling pathway (AID 743202; active = well fitted activation curve with a large enough effect in the signal ratio in the repeat runs, not every such curve was filed as active; the % refers to the signal ratio; also: potency is read from the fitted curve at half-maximal effect). In a few lines: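 HepG2 ARE-bla reporter line, 2,000 cells/well; 5 h preincubation 37 C/5% CO2; compound (DMSO) 16 h 37 C; B/G FRET substrate 2 h RT; fluorescence intensity.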
Assay [6] in a line: qHTS assay for small molecule activators of the heat shock response signaling pathway - cell viability counter screen (AID 743209). Also: nearly all actives have a fitted effect of over 50% in size. Also: potency is read from the fitted curve at half-maximal effect. The essentials:
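Cytotoxicity counter screen run in parallel with the HSE beta-lactamase reporter, using the same wells. HeLa HSE-bla cells received compound for 5 h at 37 C; ATP-based CellTiter-Glo luminescence was measured after 30 min at room temperature.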

Assay [7] can be described thus: qHTS assay for small molecule activators of the heat shock response signaling pathway (AID 743210; active = well fitted activation curve with a large enough effect in the signal ratio in the repeat runs, with a control signal flat, not every such curve was filed as active; the % refers to the signal ratio;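 also: HeLa cells with beta-lactamase reporter driven by heat shock elements; series mostly up to about 63 µM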). In a few lines:
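Beta-lactamase reporter read-out: FRET substrate fluorescence after 2.5 h at RT, following 5 h compound treatment at 37 C of HeLa cells carrying HSE-driven bla reporter; quantitative HTS format.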

Assay [8] is described as follows: qHTS assay to identify small molecule agonists of the peroxisome proliferator-activated receptor delta (PPARd) signaling pathway - cell viability counter screen (AID 743211). Also: nearly all actives have a fitted effect of over 55% in size. In a few lines: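 In the same wells used for beta-lactamase reporter measurement, cytotoxicity is scored by CellTiter-Glo. HEK293H PPARd-bla cells receive compound for 17 h at 37C following a 5 h settling period.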

Assay [9] deals with Peroxisome proliferator-activated receptor delta (Homo sapiens) (UniProt Q03181). Description: qHTS assay to identify small molecule agonists of the peroxisome proliferator-activated receptor delta (PPARd) signaling pathway (AID 743212; calls by dose curve). In a few lines: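 Read-out: beta-lactamase FRET fluorescence after 2 h room-temperature incubation with LiveBLAzer B/G substrate. Cells were HEK293H carrying a UAS-bla reporter for PPARd, treated at 37 C with DMSO-dissolved compounds.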

Assay [10] has the same target. Description: qHTS assay to identify small molecule antagonists of the peroxisome proliferator-activated receptor delta (PPARd) signaling pathway (AID 743215; active = well fitted inhibition curve with a large enough effect in the signal ratio in the repeat runs, not every such curve was filed as active; the % refers to the signal ratio;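 also: cells stimulated with agonist L165041 at 300 nM final during compound exposure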; also: potency is read from the fitted curve at half-maximal effect). In a few lines:
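Cells: HEK293H with a UAS-driven beta-lactamase reporter responsive to PPARd. Compounds were co-added with L165041 (300 nM, final) and incubated 17 h at 37 C before a 2 h room-temperature FRET substrate step and fluorescence reading.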

A short description of assay [11]: qHTS assay to identify small molecule agonists of the farnesoid-X-receptor (FXR) signaling pathway - cell viability counter screen (AID 743218). Also: nearly all actives have a fitted effect of over 45% in size. Also: potency is read from the fitted curve at half-maximal effect. The essentials:
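Cells were seeded, left 5 h at 37 C and 5% CO2, then dosed with compound in DMSO for 16 h. After the beta-lactamase FRET read, CellTiter-Glo was added and luminescence measured 30 min later.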

The nature of assay [12]: qHTS assay to identify small molecule antagonists of the farnesoid-X-receptor (FXR) signaling pathway - cell viability counter screen (AID 743221; active = well fitted cell-killing curve with a large enough effect in the repeat runs, not every such curve was filed as active; also: nearly all actives have a fitted effect of over 50% in size). In a few lines:
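Here viability was scored by luminescence after CellTiter-Glo addition to wells already read for beta-lactamase. Prior treatment: compound plus CDCA (50 uM final), 16 h, 37 C, HEK 293T FXR-bla cells.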

Assay [13] concerns the target Vitamin D3 receptor (Homo sapiens) (UniProt P11473). Description: qHTS assay to identify small molecule agonists of the vitamin D receptor (VDR) signaling pathway (AID 743222; calls by dose curve). In a few lines:
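Cells carrying a VDR-driven beta-lactamase reporter are seeded at 2,000 per well and rested 4 h. Compounds in DMSO are added for 16 h at 37C, and FRET substrate fluorescence is measured after 2 h at room temperature.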

For assay [14] the target is unchanged. Description: qHTS assay to identify small molecule antagonists of the vitamin D receptor (VDR) signaling pathway (AID 743223; active = well fitted inhibition curve with a large enough effect in the signal ratio in the repeat runs, not every such curve was filed as active; the % refers to the signal ratio). The essentials:
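Inhibition of agonist-driven VDR signalling is scored in VDR-bla cells: 3 nM final 1alpha,25-dihydroxyvitamin D3 plus compound, 16 h at 37C, then beta-lactamase detection by FRET substrate fluorescence after 2 h.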

Assay [15] can be described thus: qHTS assay to identify small molecule agonists of the vitamin D receptor (VDR) signaling pathway - cell viability counter screen (AID 743224). Also: nearly all actives have a fitted effect of over 50% in size. Also: potency is read from the fitted curve at half-maximal effect. The essentials: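 Cells: VDR-bla, 2,000/well, settled 4 h. Treatment: compounds in DMSO, 16 h, 37C/5% CO2. Readout: CellTiter-Glo luminescence after 30 min RT.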
Assay [16] concerns the target Bile acid receptor (Homo sapiens) (UniProt Q96RI1). In words: qHTS assay to identify small molecule antagonists of the farnesoid-X-receptor (FXR) signaling pathway (AID 743217; active = well fitted inhibition curve with a large enough effect in the signal ratio in the repeat runs, not every such curve was filed as active; the % refers to the signal ratio). The essentials:
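Cells carrying a UAS-driven beta-lactamase reporter (GeneBLAzer FXR-UAS-bla HEK 293T) were plated and rested 5 h at 37 °C. Compounds in DMSO were added alongside chenodeoxycholic acid agonist at 50 uM final and left 16 h at 37 °C before FRET substrate readout.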

Assay [17] has the same target. Description: qHTS assay to identify small molecule agonists of the farnesoid-X-receptor (FXR) signaling pathway (AID 743220; active = well fitted activation curve with a large enough effect in the signal ratio in the repeat runs, not every such curve was filed as active; the % refers to the signal ratio). In a few lines: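 FXR-UAS-bla HEK 293T cells carrying a UAS-driven beta-lactamase reporter were plated for 5 h at 37C/5% CO2, then exposed to DMSO-dissolved Tox21 10K compounds for 16 h at 37C. A LiveBLAzer B/G FRET substrate was loaded for 2 h at room temperature before fluorescence reading.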

Assay [18] is described as follows: qHTS assay for small molecule agonists of the antioxidant response element (ARE) signaling pathway - cell viability counter screen (AID 743203; calls by dose curve; also: nearly all actives have a fitted effect of over 55% in size; also: potency is read from the fitted curve at half-maximal effect). The essentials:
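Cytotoxicity was tested in parallel with the ARE reporter screen. ARE-bla HepG2 cells were exposed to compounds for 16 hrs, and viability was taken from CellTiter-Glo luminescence.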

The nature of assay [19]: qHTS assay to identify small molecule antagonists of the peroxisome proliferator-activated receptor delta (PPARd) signaling pathway - cell viability counter screen (AID 743213). Also: nearly all actives have a fitted effect of over 50% in size. In a few lines:
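In this counter screen, HEK293H cells carrying a UAS-beta-lactamase reporter are co-treated with test compounds and 300 nM L165041 (final) for 17 h at 37 C; cell viability is quantified by CellTiter-Glo luminescence.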

Records with an inconclusive call do not appear. Where a structure was tested more than once in an assay, its records may differ in their call. Calls of active or inactive are those of the source. Unless noted, calls follow the shape of the dose curve; as a rule, active = well fitted curve in the direction sought with a large enough effect in the repeat runs; inconclusive = weak or mixed curves; inactive = no such curve, though single readings can be large; an effect the other way counts as inactive or inconclusive.
% is scaled to controls: 0 for no effect and ±100 for the full control effect.

Sequence of Aryl hydrocarbon receptor (Homo sapiens) (P35869 whole entry, looked up): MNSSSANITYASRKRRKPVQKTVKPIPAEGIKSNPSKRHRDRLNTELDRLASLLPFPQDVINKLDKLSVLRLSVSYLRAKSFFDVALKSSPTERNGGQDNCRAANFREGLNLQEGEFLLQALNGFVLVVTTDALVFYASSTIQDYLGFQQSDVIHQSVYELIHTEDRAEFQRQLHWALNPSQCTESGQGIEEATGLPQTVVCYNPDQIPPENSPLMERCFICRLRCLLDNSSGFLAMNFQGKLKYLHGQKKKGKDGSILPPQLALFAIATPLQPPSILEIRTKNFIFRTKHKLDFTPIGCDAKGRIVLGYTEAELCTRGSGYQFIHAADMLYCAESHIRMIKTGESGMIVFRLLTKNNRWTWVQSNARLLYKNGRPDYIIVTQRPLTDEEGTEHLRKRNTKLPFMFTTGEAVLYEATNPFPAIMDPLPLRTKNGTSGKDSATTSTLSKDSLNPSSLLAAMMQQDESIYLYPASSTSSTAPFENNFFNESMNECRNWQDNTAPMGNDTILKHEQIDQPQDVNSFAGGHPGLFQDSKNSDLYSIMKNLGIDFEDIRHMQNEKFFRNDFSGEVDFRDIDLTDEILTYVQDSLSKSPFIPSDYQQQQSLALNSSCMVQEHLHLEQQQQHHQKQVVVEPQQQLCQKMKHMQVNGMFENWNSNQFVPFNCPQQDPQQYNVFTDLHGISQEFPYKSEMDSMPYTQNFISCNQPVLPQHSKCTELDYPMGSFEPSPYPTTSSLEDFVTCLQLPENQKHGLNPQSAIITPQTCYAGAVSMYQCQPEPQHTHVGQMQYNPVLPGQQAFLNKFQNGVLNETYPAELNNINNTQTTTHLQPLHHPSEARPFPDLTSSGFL
Sequence of Peroxisome proliferator-activated receptor gamma (Homo sapiens) (P37231 whole entry, looked up): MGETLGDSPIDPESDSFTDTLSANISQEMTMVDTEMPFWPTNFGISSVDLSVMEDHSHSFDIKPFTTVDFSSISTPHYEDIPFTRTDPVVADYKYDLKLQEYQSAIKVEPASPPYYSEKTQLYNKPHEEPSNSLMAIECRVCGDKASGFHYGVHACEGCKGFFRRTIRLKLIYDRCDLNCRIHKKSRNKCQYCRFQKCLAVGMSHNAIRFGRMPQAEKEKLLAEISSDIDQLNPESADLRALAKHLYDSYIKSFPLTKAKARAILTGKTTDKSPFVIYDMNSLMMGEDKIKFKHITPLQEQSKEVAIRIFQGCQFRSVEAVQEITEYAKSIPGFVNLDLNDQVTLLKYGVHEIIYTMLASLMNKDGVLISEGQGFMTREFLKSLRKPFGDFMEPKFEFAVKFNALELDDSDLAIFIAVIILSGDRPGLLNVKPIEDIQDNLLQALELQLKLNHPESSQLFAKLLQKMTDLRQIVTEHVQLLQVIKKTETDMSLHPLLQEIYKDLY
Sequence of Peroxisome proliferator-activated receptor delta (Homo sapiens) (Q03181 whole entry, looked up): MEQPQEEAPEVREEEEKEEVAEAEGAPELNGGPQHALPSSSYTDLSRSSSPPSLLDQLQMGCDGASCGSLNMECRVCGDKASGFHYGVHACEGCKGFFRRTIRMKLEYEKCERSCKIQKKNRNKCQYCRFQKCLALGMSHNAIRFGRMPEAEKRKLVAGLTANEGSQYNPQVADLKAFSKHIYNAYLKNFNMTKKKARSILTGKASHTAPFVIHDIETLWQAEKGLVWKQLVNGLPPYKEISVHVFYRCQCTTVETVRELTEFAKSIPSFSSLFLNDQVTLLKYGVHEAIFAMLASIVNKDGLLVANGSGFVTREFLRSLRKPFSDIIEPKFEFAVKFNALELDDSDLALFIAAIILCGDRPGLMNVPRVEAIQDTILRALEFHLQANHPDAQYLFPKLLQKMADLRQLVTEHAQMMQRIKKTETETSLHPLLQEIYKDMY
Sequence of Bile acid receptor (Homo sapiens) (Q96RI1 whole entry, looked up): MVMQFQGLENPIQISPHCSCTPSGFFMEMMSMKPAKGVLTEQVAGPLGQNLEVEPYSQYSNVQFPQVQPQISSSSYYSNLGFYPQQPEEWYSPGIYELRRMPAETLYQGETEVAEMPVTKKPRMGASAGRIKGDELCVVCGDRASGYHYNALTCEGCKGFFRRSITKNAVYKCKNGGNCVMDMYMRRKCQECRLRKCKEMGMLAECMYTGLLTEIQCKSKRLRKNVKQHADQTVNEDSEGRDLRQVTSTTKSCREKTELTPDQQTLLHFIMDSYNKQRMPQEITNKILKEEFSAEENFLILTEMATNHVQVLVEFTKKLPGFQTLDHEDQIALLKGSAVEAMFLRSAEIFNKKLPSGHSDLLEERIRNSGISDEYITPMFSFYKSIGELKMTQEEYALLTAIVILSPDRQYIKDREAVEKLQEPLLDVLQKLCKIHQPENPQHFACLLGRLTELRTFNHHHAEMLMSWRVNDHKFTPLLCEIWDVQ
Sequence of Vitamin D3 receptor (Homo sapiens) (P11473 whole entry, looked up): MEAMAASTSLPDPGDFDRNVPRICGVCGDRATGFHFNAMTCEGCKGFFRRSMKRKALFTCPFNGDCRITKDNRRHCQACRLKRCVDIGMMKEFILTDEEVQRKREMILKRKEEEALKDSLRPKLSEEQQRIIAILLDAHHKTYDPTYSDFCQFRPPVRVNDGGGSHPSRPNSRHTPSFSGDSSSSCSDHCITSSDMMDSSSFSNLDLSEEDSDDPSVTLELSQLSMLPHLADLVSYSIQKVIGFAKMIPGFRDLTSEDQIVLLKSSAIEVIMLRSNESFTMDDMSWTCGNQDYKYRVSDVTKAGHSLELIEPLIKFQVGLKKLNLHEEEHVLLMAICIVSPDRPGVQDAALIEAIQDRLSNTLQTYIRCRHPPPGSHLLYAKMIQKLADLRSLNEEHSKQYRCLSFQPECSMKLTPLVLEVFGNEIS

In the case of `CNC(=O)NC(O)C(Cl)(Cl)Cl` (stereo not given), the Potency entry in assay [1], in [2], in assay [4], in assay [5], in [6] and in assay [7] was “inactive” throughout. In addition, the Potency result in [8], in assay [10], in assay [11], in assay [12] and in [15] was “inactive” in each case. The compound was classed as inactive in assay [3], in assay [9], in assay [13] and in assay [14].
Turning to `CC(C)(C)c1cc(O)ccc1O`, the Potency in assay [1] is 26.6 µM (active) [middle of 4 runs]; in assay [5], 3.86 µM (active); in [10], 54.9 µM (active). Moreover, the Potency result in [2], in assay [4], in assay [6], in assay [7], in assay [11] and in assay [12] was “inactive” each time. Also, the Potency result in assay [15] is “inactive”. Further, the call in [3], in assay [9], in assay [16] and in assay [17] was inactive.
Take `CC(C)(N)Cc1ccc(Cl)cc1`: the Potency result in [1], in assay [2], in [4], in assay [18], in assay [6] and in assay [7] was “inactive” in each case. Moreover, the Potency entry in assay [8], in assay [11] and in assay [12] was “inactive” throughout. For the same compound, the call in assay [3], in [9] and in assay [13] was inactive.
As for `CCOP(=O)(CN(CCO)CCO)OCC`, the Potency result in assay [1], in assay [2], in [4], in assay [18], in assay [7] and in assay [8] was “inactive” in each case. The Potency result in assay [19], in assay [10], in assay [11], in assay [12] and in assay [15] was “inactive” in each case. Further, the result in assay [3], in assay [9], in [13] and in assay [14] was inactive.
On to `ClC1=C(Cl)C2(Cl)C(CBr)CC1(Cl)C2(Cl)Cl` (stereo not given), for which the Potency entry in [1], in assay [2], in assay [5], in [7], in [8] and in [19] was “inactive” in each case. The Potency result in assay [10] and in [12] was “inactive” each time. For the same compound, the compound was classed as inactive in assay [3], in assay [9], in assay [13] and in assay [14]. Moreover, the Potency in [18] is 54.5 µM (active) and inactive; in [6], 54.9 µM (active) and inactive; in assay [11] it was 54.9 µM (active) and inactive; in assay [15], 34.7 µM (active) and inactive.
Take `CN(CCO)CCO`: the Potency entry in assay [1], in assay [2], in assay [4], in assay [7], in [8] and in [12] was “inactive” each time. Also, the Potency result in assay [15] is “inactive”. For the same compound, the compound was called inactive in [3], in assay [9], in assay [16], in assay [17], in [13] and in assay [14].
Take `Cc1cc(OC(=O)N(C)C)nn1C(=O)N(C)C`: the Potency result in assay [1], in [2], in [5], in assay [18], in assay [6] and in assay [7] was “inactive” each time. Further, the Potency result in assay [8], in [19], in assay [10], in assay [11], in assay [12] and in assay [15] was “inactive” in each case. Besides, the outcome in assay [3], in [9], in assay [16] and in assay [17] was inactive.
With `CCOC1Oc2ccc(OS(C)(=O)=O)cc2C1(C)C` (stereo not given), the Potency result in assay [1], in assay [2], in assay [4], in [6], in [8] and in assay [19] was “inactive” in each case. Also, the Potency result in assay [11] and in [12] was “inactive” throughout. In addition, the result in assay [3], in assay [9] and in [13] was inactive.
For the compound `O=[N+]([O-])CCO`, the Potency entry in [1], in assay [2], in assay [4], in assay [18], in [6] and in assay [8] was “inactive” in each case. The Potency result in [19] and in assay [11] was “inactive” throughout. Further, the compound was classed as inactive in [3].
As to `CN(C)C1CCCCC1`, the Potency entry in [1], in [2], in [5], in assay [18], in assay [6] and in assay [8] was “inactive” throughout. Also, the Potency result in assay [19], in [10], in assay [11], in [12] and in assay [15] was “inactive” each time. The outcome in assay [3], in assay [9], in assay [13] and in assay [14] was inactive.
Take `C=CC=O`: the Potency result in assay [1], in assay [2], in [4], in assay [18], in assay [6] and in [7] was “inactive” throughout. In addition, the Potency entry in assay [8], in [11] and in [12] was “inactive” in each case. The result in [3], in [9], in assay [13] and in assay [14] was inactive.
With `O=C(O)c1c(Cl)ccc2cc(Cl)cnc12`, the Potency result in assay [1], in assay [2], in assay [4], in assay [18], in assay [6] and in [7] was “inactive” each time. The Potency entry in assay [8], in [19], in [11] and in assay [12] was “inactive” throughout. The call in assay [3], in assay [9], in [16], in assay [17], in assay [13] and in [14] was inactive.
Turning to `CCC(C)(C#N)N=NC(C)(C#N)CC` (stereo not given), the Potency result in assay [1], in assay [2], in assay [4], in assay [18], in [6] and in assay [7] was “inactive” in each case. The Potency result in assay [8], in assay [19], in assay [10], in [11], in assay [12] and in assay [15] was “inactive” each time. Also, the result in assay [3] and in [9] was inactive.
With `CON(C)C(=O)Nc1ccc(Br)c(Cl)c1`, the Potency in assay [1] is 30.6 µM (active). Besides, the Potency result in assay [2], in assay [5], in [18], in [6], in assay [8] and in assay [11] was “inactive” throughout. The Potency result in assay [12] and in [15] was “inactive” in each case. Also, the outcome in [3] and in assay [13] was inactive.
